The entries come from a sample that favours hits as a whole.
Pf Dd2 growth: Plasmodium falciparum Dd2 growth inhibition; P. falciparum Dd2 growth, SYBR Green, 72 h; actives 4.3% (n = 120,000); AID 1347417; Potency, µM (top dose mostly 28.9 µM), hits mostly inhibitors; active means well fitted inhibition curve with a large enough effect; further: nearly all actives have a fitted effect of over 65% in size
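Infected erythrocytes (Dd2, 0.3% parasitemia, 2.5% hematocrit final) are added to compound in RPMI-1640/Albumax II medium, grown 72 h at 37C in low oxygen, then lysed with saponin/Triton-X containing SYBR Green and read by fluorescence.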
Each line names hits and unclear results; the compound was inactive in the other large screens; ! = repeats disagree.

Cc1cccc(OCC2(CNC(=O)C3CCCC3)C[C@@H](O)[C@@H](O)C2)n1 (some centres undefined)	none
CC(C)C(=O)Nc1ccc([C@H]2OCC(=O)N(Cc3nccn3C)[C@@H]2CO)cc1	none
COc1ccccc1Nc1ccnc(N2CC3CCC(C2)N3CC(F)(F)F)n1	none
CCC(C)NC(=O)Cn1nc(C)c2sc(-c3ccccc3)nc2c1=O (centres undefined)	none
COc1ccc(C2(C(=O)NCCc3ncc(C)n3CC3CC3)CC2)cc1	none
COc1ccc(N2CCN(C(=O)CSc3nc(-c4ccccc4)no3)CC2)cc1	Pf Dd2 growth 2.82µM
CC(=O)N1CCN(c2ncnc3c2CN(c2ccc([N+](=O)[O-])cc2)C(=O)N(C)C3)CC1	none
O=C(c1nc(-c2ccc(Cl)nc2)c2cnccn12)N1CCCC1	none
O=C(NCCc1cccs1)c1cc2n(n1)CC(c1ccc3c(c1)OCO3)OC2 (centres undefined)	none
COc1ccc(CN(CC2CCCO2)C(=O)C2CCN(CC(N)=O)CC2)cc1 (centres undefined)	none
COCCn1c(COc2c(C)nc(C)nc2C)nnc1C1CC(N)C1 (centres undefined)	none
CS(=O)(=O)c1ccc(-c2cnc([C@@H]3COCCN3Cc3ccccc3O)[nH]2)cc1	none
CC(C)(C)NC(=O)N1CCCOCCNC(=O)[C@@H]2CCC[C@@H]21	none
Cc1ccc(OC2(C(=O)NCc3cccc(N(C)C)c3)CCNCC2)cc1	none
CCc1ccc(CN2CC(C(=O)NCc3ccncc3)C3(CCOCC3)C2)cc1 (centres undefined)	none
COc1ccc(CCC(=O)N2CCC[C@H]2c2nc(-c3ccccc3)no2)cc1	none
O=C(NC1(C(F)(F)F)NC(=O)N(CCc2ccccc2)C1=O)c1ccc(Cl)cc1 (centres undefined)	none
CCNC(=O)N1CCCN(C)c2ccccc21	none
O=c1ccc2cc(S(=O)(=O)N3CCC4(CCCNC4)C3)ccc2o1 (centres undefined)	none
Cc1ccc(C(=O)N2CCCC(n3cc(-c4nc(-c5ccccc5)no4)nn3)C2)s1 (centres undefined)	none
COc1ccc2nc3n(c2c1)[C@@H](CNC(=O)c1ccccc1)COC3	none
O=C(NCc1ccccc1)N1CCC(N(C(=O)C2CC2)C2CCOCC2)CC1	none
COc1cccc(C(=O)NC2CCN(c3cc(C(F)(F)F)nc(C)n3)CC2)c1OC	Pf Dd2 growth 11.2µM
COC(=O)c1ccc(NC(=O)c2c(NCc3ccc(C)o3)sc3c2CCCC3)cc1	Pf Dd2 growth 10µM
O=C(c1ccccn1)N1CCC(N2C(=O)C(O)C23CCCCC3)CC1 (centres undefined)	none
Cc1ncncc1C(=O)N1CCOC(CC(c2ccccc2)c2ccccc2)C1 (centres undefined)	none
COCCOc1ccc2c(n1)CCN(C(=O)c1cccs1)C2	none
Cc1ccc(CN2CCCc3nc(C)nc(-c4ccc(O)cc4)c3C2)cc1	Pf Dd2 growth 2.8µM
Cc1ccc(NC(=O)C2CCN(C(=O)c3ncn4c3COC(c3ccccc3)C4)CC2)cc1C (centres undefined)	none
O=C1Nc2ccccc2CC12CCCN2CC1CC1 (centres undefined)	none
Cc1c(C)n(Cc2ccccc2)c2ccc(C(=O)NCc3ccco3)cc12	Pf Dd2 growth 7.1µM
Cc1nn(C)cc1C(C)NC(=O)CN1CCCc2nc(-c3ccccc3)ncc2C1=O (centres undefined)	none
CC(=O)Nc1cccc(-c2nnc(SCC(=O)c3cc([N+](=O)[O-])ccc3Cl)o2)c1	none
c1cc(CN2CCC(Oc3nccnc3N3CCOCC3)C2)ccn1 (centres undefined)	none
Cc1noc2c(NC3CCC(O)CC3)cc(-c3ccc(Cl)cc3)nc12 (centres undefined)	none
CCOC(=O)c1c(C)oc2nc(C)nc(NCCCN3CCN(c4ccc(F)cc4)CC3)c12	Pf Dd2 growth 11.2µM
Cc1cc(N)c(-n2cc3c(c2-c2ccc(Br)cc2)c(=O)n(C)c(=O)n3C)cc1C	none
COc1cccc(C2C(C(=O)Nc3ccccc3OC)=C(C)Nc3nc4ccccc4n32)c1 (centres undefined)	Pf Dd2 growth 7.08µM
COc1ccc(-c2nc(-c3ccccc3)nc3c2CN(C(=O)c2ccc(C(F)(F)F)cc2)CC3)cc1	Pf Dd2 growth 8.9µM
CCCNc1cc(N2CCC(CCC(=O)Nc3cc(C)ccc3OC)CC2)ncn1	none
Cc1cc(-c2cc3c(nc2-c2ccccc2)nc(C(=O)NC2CCN(C)CC2)n3C)ccn1	Pf Dd2 growth 6.3µM
COc1ccc(CNC(=O)CC2CCCCN(C)C2=O)c(OC)c1 (centres undefined)	none
CC(C)(C)NC(=O)N1CCCC1c1noc(COc2ccc(F)cc2)n1 (centres undefined)	none
Cc1ccc(-c2cnc(C3CC3)o2)cc1S(=O)(=O)Nc1cccc(C#N)c1	none
COc1ccc(NC(=O)Cn2c(-c3cnccn3)nc(C)c(C)c2=O)cc1	none
COCc1nc(C2CC(=O)N(C3CCCCC3)C2)no1 (centres undefined)	none
COc1nccc(N2CCC(CC(=O)N3CCCC3)CC2)n1	none
CN(C)Cc1nnc(C2CC(NC(=O)c3ccc4c(c3)CCCO4)C2)n1C (centres undefined)	none
CN1CC(=O)N(C2CCCNC2)Cc2c(NCC(C)(C)C)ncnc21 (centres undefined)	none
COc1ccc(Nc2c(-c3ccco3)nc3cccc(C)n23)cc1	none
CCC(C(=O)Nc1cc(F)ccc1F)n1nc(C)c2c(C)n(-c3ccc(C)cc3)nc2c1=O (centres undefined)	none
CCCn1ccc2sc(C)c(C(=O)NC3CCCC3)c2c1=O	none
O=C1NCCCCCCN(Cc2ccncc2)[C@@H]2CN(Cc3cccnc3)CC[C@H]12	none
COc1cccc(C2C(C(=O)Nc3ccc(C)cc3C)=C(C)Nc3nc4ccccc4n32)c1OC (centres undefined)	none
CO[C@H]1C(=O)N(C2CCN(S(=O)(=O)c3cccc(F)c3)CC2)[C@H]1c1ccncc1	none
CCOc1cccc(CNC(=O)[C@H]2CCC[C@H]2NC(=O)c2ccc(OC)nc2)c1	none
CCOc1ccccc1CN1CCCCCCNC(=O)[C@@H]2CCC[C@@H]21	Pf Dd2 growth 2.8µM
CCc1ccccc1NC(=O)CSc1nc(-c2cccc(Cl)c2)nc2c1Cc1c(CO)cnc(C)c1O2	none
Cc1cc(C)c(Cn2c(C(O)c3ccccc3)nc3ccccc32)c(C)c1 (centres undefined)	Pf Dd2 growth 3.2µM
CCOC(=O)c1c(NC(=O)c2ccccc2OCC)sc2c1CCC(CC)C2 (centres undefined)	none
Cc1ccc(-c2nccc(N3CCC(O)C3)n2)c(C)c1 (centres undefined)	none
COc1ccc(C(=O)N2CCC(n3cc(-c4nc(C(C)C)no4)nn3)C2)cc1 (centres undefined)	none
N#Cc1ccc(CN2CCCCCNC(=O)[C@@H]3CCC[C@@H]32)cc1	none
CCOc1ccccc1NC(=O)Cn1c(N2CCOCC2)nc(C)cc1=O	none
Cc1ccc(CN2C(=O)[C@@H]3C[C@@H](O)CN3C3(CN(Cc4ccc(C#N)cc4)C3)C2=O)o1	none
CCOC(=O)/C(C#N)=C/c1ccc(-c2ccccc2)o1	none
Cc1ccc(C(O)Cn2ccn3nc(-c4ccc(F)cc4)cc3c2=O)cc1 (centres undefined)	none
O=C(C1CCCC1)N1CC2(CCCN(Cc3ccc(Cl)cc3)C2)Cc2ccccc21 (centres undefined)	Pf Dd2 growth 13µM
COCCN1CCNc2nc(COc3cccc(C(F)(F)F)c3)n(Cc3ccccc3)c2C1=O	none
COc1ccc(-c2nc(C)nc3c2CN(C(=O)c2ccccc2)CC3)cc1	none
CN(CC1CCOC1)C(=O)C1CCCC1 (centres undefined)	none
Cc1noc(C)c1C(=O)N1CCC(c2nnc(CN(C)C)n2C)CC1	none
COc1ccc(F)cc1-c1ccc(C=O)cc1	none

Source: PubChem
